# Compound activity as filed in PubChem.
# The sample as a whole holds a higher share of hits than the screen did.
# FBPA Giardia inh: inhibitors of Giardia lamblia fructose-1,6-bisphosphate aldolase; purified Giardia FBPA; Potency, µM (top dose mostly 59.6 µM), actives largely listed as inhibitors; 290,000 tested, 0.71% active; AID 2451; note: nearly all actives have a fitted effect of over 55% in size
#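 Giardia FBPA (40 nM reagent) was preincubated 10 min at RT with compound (up to 57.5 uM final), then substrate plus GAPDH/TPI/NAD/arsenate coupling system with diaphorase/resazurin was added; resorufin fluorescence (525/598 nm) was read after 20 min.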
# LmPK inh: blocks Leishmania mexicana pyruvate kinase activity; Potency, µM (series often up to 57.5 µM), actives largely listed as inhibitors; purified LmPK, Kinase-Glo ATP luminescence, 1 h; AID 1721; 290,000 tested, 0.37% active; Q27686
# Target sequence (Q27686 whole entry, looked up): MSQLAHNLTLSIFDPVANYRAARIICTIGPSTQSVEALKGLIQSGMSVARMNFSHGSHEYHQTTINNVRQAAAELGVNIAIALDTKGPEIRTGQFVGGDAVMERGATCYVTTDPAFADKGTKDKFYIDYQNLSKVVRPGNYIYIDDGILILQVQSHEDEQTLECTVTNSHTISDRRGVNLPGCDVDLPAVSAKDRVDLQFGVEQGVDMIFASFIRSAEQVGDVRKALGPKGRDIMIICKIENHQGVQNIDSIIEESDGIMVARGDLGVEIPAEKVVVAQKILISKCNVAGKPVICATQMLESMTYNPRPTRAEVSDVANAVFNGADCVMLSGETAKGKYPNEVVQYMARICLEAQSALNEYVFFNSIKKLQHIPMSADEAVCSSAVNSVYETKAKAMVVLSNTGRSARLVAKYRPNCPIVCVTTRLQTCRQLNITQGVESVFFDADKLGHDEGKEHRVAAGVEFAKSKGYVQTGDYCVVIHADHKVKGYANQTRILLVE
#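 In 50 mM imidazole pH 7.2 with 7 mM MgCl2, LmPK (0.1 nM) turned over PEP (0.5 mM) and ADP (0.1 mM) for 1 h at room temperature. Luciferase read-out of ATP.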
# CHX counter: affects cycloheximide protein synthesis inhibition readout, counter-screen; cell reporter, cycloheximide protein synthesis inhibition counterscreen; max response, %; 300,000 tested, 12% active; AID 2314; in the data active = max response mostly above about 13%, no sharp cut-off; inactive = mostly below about 14%; note: read at 38.3 µM for the half of the compounds with a filed dose
# Tb PYK inh: inhibitors of Trypanosoma brucei pyruvate kinase; Q57TT1; TbPYK enzyme, Kinase-Glo Plus ATP luminescence, 45 min; Potency, µM (highest dose often 76.8 µM), most hits filed as inhibitors; 410,000 tested, 0.12% active; note: nearly all actives have a fitted effect of over 50% in size
#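 TbPYK + substrate in 50 mM TEA pH 7.2, 100 mM KCl, 10 mM MgCl2, 0.05% BSA, 0.01% Tween-20; cpd pinned; ADP 130 uM final; 45 min RT; Kinase-Glo Plus 10 min; luminescence endpoint.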
# Shiga inhibitor: blocks Shiga toxin action in Vero cells | Vero cells, Shiga toxin protein synthesis inhibition reporter | inhibition, % at 38.7 µM | 290,000 tested, 9.2% active; in the data active = inhibition mostly above about 28%, no sharp cut-off; inactive = mostly below about 43%
# RE007 growth inh: less growth of the S. pombe RE007 Vpr strain | S. pombe RE007 Vpr strain, BacTiter-Glo ATP luminescence, 24 h | Potency, µM (doses to about 92.2 µM), usual class: inhibitors | 360,000 tested, 0.21% active | AID 651644; active = well fitted falling curve with a large enough effect; inconclusive = small, poorly fitted or top-dose-only effect; inactive = no such curve, though single readings can be large or run the other way; note: nearly all actives have a fitted effect of over 50% in size
#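 Fission yeast strain RE007, carrying one chromosomally integrated HIV-1 vpr copy, was seeded at OD 0.01 in PMG+AL medium with 23 nL pinned compound. After 24 h at 30 °C and 99% humidity, viability was read by BacTiter-Glo luminescence.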
# Hits are given with their value; - = inactive; ? = inconclusive; . = no result given; [ ] = remark or other dose. Unless noted, calls come from the whole dose curve; as a rule, active = well fitted curve in the direction sought with a large enough effect; inconclusive = small, poorly fitted or top-dose-only effect, or another doubt; inactive = no such curve, though single readings can be large; an effect the other way counts as inactive or inconclusive.
SMILES,FBPA Giardia inh,LmPK inh,CHX counter,Tb PYK inh,Shiga inhibitor,RE007 growth inh
O=C(Cc1ccc(Cl)cc1)NNC(=S)NC(=O)c1cccs1,?,-,-,-,34,-
CCCCCc1nn2cc(-c3ccccc3)nc2s1,.,.,.,-,.,.
CSCC[C@@H]1NC(=O)C/C=C\[C@@H](C)COC(=O)[C@@H](C)COC1=O,-[12.9 µM],.,.,.,.,.
COCCNC(=S)Nc1ccc([N+](=O)[O-])cc1C,-,-,-,-,-,-
Cc1cc(=O)[nH]c(N/N=C/c2ccc(N(C)C)cc2)n1,-,-,24,-,50,-
O=C(Nc1cc(Cl)ccc1Cl)c1cc(S(=O)(=O)NCCc2ccccc2)ccc1F,.,.,.,-,.,.
COc1ccc(C(=S)NC2CCCCC2)cc1,-,-,20,?,-,?
Cc1cccc(NC(=O)Nc2cccc(C)n2)n1,-,-,20,-,86,-
FC(F)Oc1ccc(NC(=S)NC2CCCCCCC2)cc1,-,-,34,-,65,-
Cc1c(C(=O)NCc2ccccn2)oc2ccccc12,-,-,31.7,-,39.2,-
O=C(Cc1ccccc1)N(Cc1cccnc1)c1nc2c(F)cc(F)cc2s1,.,.,.,-[15.4 µM],.,.
COc1ccc(N2C=C3C(=O)C(C)(OC(=O)C4CCCC4)C(=O)C=C3C=C2c2ccsc2)cc1 (centres undefined),?,-[11.5 µM],.,.,.,.
COc1ccc(-c2csc(Nc3ncccc3C)n2)cc1,-,?,-,-,-,?
COc1ccc(C(=O)OCC#CCSc2nnc(-c3cccc4ccccc34)o2)cc1,.,.,.,-,.,.
COCCCNC(=S)NNC(=S)Nc1ccc(F)cc1F,-,-,44.4,-,54.4,-
COCCCNC(=S)N1CCN(c2ccc([N+](=O)[O-])cc2)CC1,-,-,-,-,-,.
CC1CCCN(Cc2ccc(OCc3ccccc3)cc2)C1 (centres undefined),-,-,22,-,-,-
O=C(/C=N/NC(=O)c1ccc(Cl)cc1Cl)c1ccccc1,-,-,30,-,72,-
COc1cccc(NC(=O)c2ccc(OC(F)(F)F)cc2)c1,.,.,.,-,.,-
COc1ccccc1Nc1nc(-c2sc(N)nc2C)cs1,-,-,14,-,-,-
COc1cccc(-c2cc(C(=O)Nc3cnn(Cc4ccc(Cl)cc4Cl)c3)no2)c1,.,.,.,-,.,.
COc1ccc(Nc2nc(N)nc(N)c2S(=O)(=O)c2ccccc2)cc1,.,.,.,-,.,.
Cc1ccc(NC(=O)c2ccc3c(c2)CCN3S(C)(=O)=O)cc1,.,.,.,-,.,-
O=C(NCc1ccccc1Cl)c1ccc(CS(=O)(=O)c2ccc(Br)cc2)o1,.,.,.,-,.,.
CC(C)Oc1ccc(C(=O)Nc2cccc3cccnc23)cc1,-,-,26.9,-,59.3,-
SMILES,FBPA Giardia inh,LmPK inh,CHX counter,Tb PYK inh,Shiga inhibitor,RE007 growth inh
O=C(NCCc1ccccc1)c1ccc(Cl)cc1[N+](=O)[O-],-,-,27.4,-,67.3,-
Cc1ccccc1CN1c2ccccc2-c2nc(SCC(=O)NCCc3ccccc3)ncc2S1(=O)=O,.,.,.,-,.,.
O=C(/C=C/c1ccccc1F)N1CCN(c2ccccn2)CC1,.,-,17,-,-,-
COc1ccc(C(=O)NNC(=O)c2snnc2C)cc1,-,-,-,-,42,-
CC(C)CCn1c(=O)c2sccc2n2c(CCCC(=O)NC(C)c3ccccc3)nnc12 (centres undefined),.,.,.,-,.,.
COc1ccccc1C(=O)NNC(=O)c1cccc(Cl)c1,-,-,28,-,-,-
Fc1ccc(NC(=S)Nc2ccc3nccnc3c2)cc1,?,-,38,-,-,-
CCNC(=O)[C@@H]1CCCN1C(=O)[C@H](CCCN=C(N)N)NC(=O)[C@H](CC(C)C)NC(=O)[C@@H](Cc1c[nH]c2ccccc12)NC(=O)[C@H](Cc1ccc(O)cc1)NC(=O)[C@H](CO)NC(=O)[C@H](Cc1c[nH]c2ccccc12)NC(=O)[C@H](Cc1cnc[nH]1)NC(=O)[C@@H]1CCC(=O)N1,.,.,.,-,.,.
O=C(CN1C(=O)S/C(=C\c2ccc(O)cc2)C1=O)c1ccccc1,-,-,36.4,-,19.6,-
COc1cccc(NC(=O)c2ccccc2)c1,.,.,.,-,.,-
O=C(CNc1ccc(Oc2ccccc2)cc1)N1CCOCC1,-,-,12,-,36,-
CCOc1ccc(/C(O)=C2/C(=O)C(=O)N(CCOCCO)C2c2ccccn2)cc1 (centres undefined),-,-,39,-,57,-
CC/C(=N\NC(=O)c1c(-c2ccccc2)noc1C)c1ccc(C)o1,-,-,-,-,-,-
CO[C@@H]1/C=C\CC(=O)N2CCC[C@@H]2C(=O)OC[C@@H](C)C(=O)OC[C@H]1C,-[12.9 µM],.,.,.,.,.
COc1ccc(C2c3cccn3CCN2S(=O)(=O)c2ccc([N+](=O)[O-])cc2)cc1 (centres undefined),.,.,.,-,.,.
CC(C(=O)Nc1ccc(Cl)cc1)N(C)Cc1cccs1 (centres undefined),-,-,-,-,-,-
CCCCC[C@H](O)/C=C/[C@H]1OC(=O)C[C@H](O)[C@@H]1C/C=C\CCCC(=O)O,-,.,.,.,.,.
Clc1ccc(C=NN2CCCCCC2)c(Cl)c1,.,.,.,-,.,-
c1coc(CNc2nc(-c3cccs3)cs2)c1,-,-,33,-,90,-
O=C(O)C1NCCN(C(=O)c2ccc3c(ccc4ccccc43)c2)C1C(=O)O (centres undefined),-,.,-,.,-,.
CCCc1nc(Nc2nc3ccccc3o2)nc(C)c1C(=O)OCC,-,-,61,-,129,-
Cc1cccc(-c2noc(-c3ccc(Cl)cc3[N+](=O)[O-])n2)c1,-,-,42.1,-,81.7,.
CCN(CC)c1ccc(NC(=O)c2cccc(OC)c2)c(C)c1,-,-,16.5,-,-,-
CCOc1ccc(NC(=O)c2nsc(Cl)c2Cl)cc1,-,-,40,-,94,-
O=C(N/N=C/c1cccc2ccccc12)c1ccccc1Cl,-,-,13.4,-,-,-
Cc1cc(C(C)(C)C)ccc1NC(=O)CC(C)(C)CC(=O)O,-,-,49.0,-,82.1,-
